From the supplement of paper PMC12494721
Where a name gives a salt, the structure may show the parent alone.

Columns and labels:
Settings in all cases: incubation time: 27 h, anaerobic, 37 °C;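 for the amine columns active = adjusted P below 0.05 in both replicates with a change the same way and a mean fold change under 0.8 or over 1.25; inactive = the rest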
[1] = tested on: Clostridium sporogenes DSM 1664; test: growth (OD595) fold change vs plate DMSO controls (fold change (ratio)); higher = more growth
Method in brief: (§1)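 The measure reported is growth, taken as fold change against the median of DMSO controls on the same plate. Anaerobic mGAM cultures in 96-well plates (27 h, 37 °C) were read at 595 nm, blank-subtracted, corrected for compound background using 20 µM compound solutions in water, and multiplied by a calibration factor of 5 to give OD. Any fold change above 1.5 became NA, and 2 biological replicates were averaged.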

Escherichia coli IAI1 [2] = test: as above
Method in brief: as §1

[3] = tested on: Klebsiella aerogenes DSM 30053; test: as above
Method in brief: as §1

[4] = tested on: Ruminococcus gnavus DSM 108212; test: as above
Method in brief: as §1

[5] = tested on: Klebsiella aerogenes DSM 30053; test: fold change of Histamine concentration vs plate DMSO controls (fold change (ratio)); higher = more amine produced, active = hit call of the paper (significant change in both replicates, either direction)
Method in brief: (§2)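 Anaerobic mGAM cultures of four gut bacterial strains were grown at 37 °C for 27 h in 80 µL wells, starting at OD 0.1 before 1:1 dilution. Compounds were at 20 µM final (sweeteners 50 µM). Whole cultures were extracted with cold acetonitrile/methanol containing 0.1% formic acid and centrifuged. Amines were quantified by LC–triple-quadrupole MS (dynamic MRM) against external calibration curves and drift-corrected within batch. Each value is the fold change versus plate DMSO controls, averaged over 2 biological replicates.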

[6] = tested on: Clostridium sporogenes DSM 1664; test: fold change of Tryptamine concentration vs plate DMSO controls (fold change (ratio)); higher = more amine produced, active = hit call of the paper (significant change in both replicates, either direction)
Method in brief: as §2

[7] = tested on: Ruminococcus gnavus DSM 108212; test: as above
Method in brief: as §2

Escherichia coli IAI1 [8] = test: fold change of Putrescine concentration vs plate DMSO controls (fold change (ratio)); higher = more amine produced, active = hit call of the paper (significant change in both replicates, either direction)
Method in brief: as §2

[9] = tested on: Klebsiella aerogenes DSM 30053; test: as above
Method in brief: as §2

Escherichia coli IAI1 [10] = test: fold change of Cadaverine concentration vs plate DMSO controls (fold change (ratio)); higher = more amine produced, active = hit call of the paper (significant change in both replicates, either direction)
Method in brief: as §2

[11] = tested on: Klebsiella aerogenes DSM 30053; test: as above
Method in brief: as §2

[12] = tested on: Ruminococcus gnavus DSM 108212; test: fold change of 2-Phenylethylamine concentration vs plate DMSO controls (fold change (ratio)); higher = more amine produced, active = hit call of the paper (significant change in both replicates, either direction)
Method in brief: as §2

Row | Compound | growth [1] | growth (Escherichia coli IAI1 [2]) | growth [3] | growth [4] | fold change of Histamine concentration [5] | fold change of Tryptamine concentration [6] | fold change of Tryptamine concentration [7] | fold change of Putrescine concentration (Escherichia coli IAI1 [8]) | fold change of Putrescine concentration [9] | fold change of Cadaverine concentration (Escherichia coli IAI1 [10]) | fold change of Cadaverine concentration [11] | fold change of 2-Phenylethylamine concentration [12]
1 | O=C(O)CNC(=O)C(CS)Cc1ccccc1 (stereo not given) [Thiorphan] (20 µM) | 1.06 | 1.02 | 1.05 | 0.855 | 0.964 (inactive) | 1.22 (inactive) | 1.04 (inactive) | 0.969 (inactive) | 0.983 (inactive) | 0.956 (inactive) | 1.02 (inactive) | 1.02 (inactive)
2 | COc1ccc(/C=C/C(=O)Nc2ccccc2C(=O)O)cc1OC [Tranilast] (20 µM) | 1.04 | 1.07 | 1.19 | 1.08 | 0.89 (inactive) | 0.993 (inactive) | 1.01 (inactive) | 0.977 (inactive) | 0.994 (inactive) | 0.995 (inactive) | 1.02 (inactive) | 0.981 (inactive)
3 | O=C(CCCl)NCc1ccccc1 [Beclamide] (20 µM) | 1.18 | 1.02 | 1 | 1.07 | 1.03 (inactive) | 1.02 (inactive) | 1.02 (inactive) | 1.01 (inactive) | 1.01 (inactive) | 1.04 (inactive) | 0.996 (inactive) | 1.03 (inactive)
4 | C/C(=C\C(=O)OCCCCCCCCC(=O)O)C[C@@H]1OC[C@H](C[C@@H]2O[C@H]2[C@@H](C)[C@H](C)O)[C@@H](O)[C@H]1O [Mupirocin] (20 µM) | 0.909 | 0.423 | 0.631 | 0.934 | 0.384 (active) | 0.968 (inactive) | 1.04 (inactive) | 0.182 (active) | 0.7 (active) | 0.209 (active) | 0.763 (active) | 0.957 (inactive)
5 | CCCCc1nc(Cl)c(CO)n1Cc1ccc(-c2ccccc2-c2nnn[nH]2)cc1 [Losartan] (20 µM) | 1.01 | 0.991 | 1.01 | 0.99 | 1.07 (inactive) | 0.975 (inactive) | 1.05 (inactive) | 1.01 (inactive) | 1.04 (inactive) | 0.99 (inactive) | 1 (inactive) | 1.06 (inactive)
6 | CNC(=C[N+](=O)[O-])NCCSCc1ccc(CN(C)C)o1 [Ranitidine hydrochloride] (20 µM) | 1.07 | 1.01 | 1.07 | 1.47 | 0.953 (inactive) | 1.05 (inactive) | 0.99 (inactive) | 0.996 (inactive) | 1.01 (inactive) | 1.03 (inactive) | 1.02 (inactive) | 0.984 (inactive)
7 | CCCSc1nc(N[C@@H]2C[C@H]2c2ccc(F)c(F)c2)c2nnn([C@@H]3C[C@H](OCCO)[C@@H](O)[C@H]3O)c2n1 [Ticagrelor] (20 µM) | 1.15 | 0.999 | 1.02 | 1.03 | 0.977 (inactive) | 0.88 (inactive) | 0.748 (active) | 1.04 (inactive) | 1.04 (inactive) | 1.07 (inactive) | 1.01 (inactive) | 0.802 (inactive)
8 | CCOC(=O)OC(C)OC1=C(C(=O)Nc2ccccn2)N(C)S(=O)(=O)c2ccccc21 (stereo not given) [Ampiroxicam] (20 µM) | 1.02 | 0.978 | 1.03 | 1.1 | 0.908 (inactive) | 0.998 (inactive) | 0.999 (inactive) | 0.976 (inactive) | 0.998 (inactive) | 0.983 (inactive) | 1.01 (inactive) | 0.99 (inactive)
9 | CC(=O)OCC(=O)[C@@]1(O)CC[C@H]2[C@@H]3CCC4=CC(=O)C=C[C@]4(C)[C@@]3(Cl)[C@@H](Cl)C[C@@]21C [Dichlorisone acetate] (20 µM) | 1.03 | 1.01 | 1 | 0.886 | 0.984 (inactive) | 1.01 (inactive) | 1.01 (inactive) | 1.05 (inactive) | 1.01 (inactive) | 1.04 (inactive) | 1 (inactive) | 0.997 (inactive)
10 | Cn1cc(C(=O)Nc2ccccc2-c2cc(F)c(F)c(F)c2)c(C(F)F)n1 (20 µM) | 1.04 | 0.97 | 0.98 | 0.98 | 1.02 (inactive) | 1.03 (inactive) | 0.986 (inactive) | 1.02 (inactive) | 1.02 (inactive) | 1.01 (inactive) | 0.989 (inactive) | 0.966 (inactive)
11 | COc1ccc(-c2cc(=S)ss2)cc1 [Anethole-trithione] (20 µM) | 0.802 | 1.01 | 0.968 | 1.04 | 1.04 (inactive) | 1.18 (inactive) | 1.07 (inactive) | 1.01 (inactive) | 0.972 (inactive) | 1.01 (inactive) | 0.986 (inactive) | 1.07 (inactive)
12 | O=C1OCCN1/N=C/c1ccc([N+](=O)[O-])o1 [Furazolidone] (20 µM) | 0.395 | 1.04 | 0.855 | 1.22 | 0.991 (inactive) | 0.402 (inactive) | 0.973 (inactive) | 0.81 (inactive) | 0.937 (inactive) | 1.75 (active) | 1 (inactive) | 1.11 (inactive)
13 | CC1(C)O[C@@H]2C[C@H]3[C@@H]4CCC5=CC(=O)C=C[C@]5(C)[C@H]4[C@@H](O)C[C@]3(C)[C@]2(C(=O)CO)O1 [Desonide] (20 µM) | 0.99 | 1.02 | 1.01 | 1.21 | 1.05 (inactive) | 1.18 (inactive) | 1.14 (inactive) | 0.903 (inactive) | 0.991 (inactive) | 0.893 (inactive) | 0.997 (inactive) | 1.23 (inactive)
14 | C=CC[C@@H]1/C=C(\C)C[C@H](C)C[C@H](OC)[C@H]2O[C@@](O)(C(=O)C(=O)N3CCCC[C@H]3C(=O)O[C@H](/C(C)=C/[C@@H]3CC[C@@H](O)[C@H](OC)C3)[C@H](C)[C@@H](O)CC1=O)[C@H](C)C[C@@H]2OC [Tacrolimus Monohydrate] (20 µM) | 0.867 | 1.04 | 1.02 | 1.02 | 1.02 (inactive) | 1.02 (inactive) | 1.01 (inactive) | 1.05 (inactive) | 1.02 (inactive) | 1.01 (inactive) | 1.01 (inactive) | 1.02 (inactive)
15 | CCOC(=O)C1=C(C)NC(C)=C(C(=O)OC)C1c1cccc([N+](=O)[O-])c1 (stereo not given) [Nitrendipine] (20 µM) | 1.04 | 1.01 | 1.02 | 1.06 | 1.08 (inactive) | 0.947 (inactive) | 0.911 (inactive) | 1.09 (inactive) | 0.993 (inactive) | 1.01 (inactive) | 1.01 (inactive) | 0.913 (inactive)
16 | CC1=C(C(=O)O)N2C(=O)[C@@H](NC(=O)[C@H](N)c3ccc(O)cc3)[C@H]2SC1 [Cefadroxil] (20 µM) | 0.898 | 1.03 | 1 | 1.08 | 1.08 (inactive) | 0.974 (inactive) | 1 (inactive) | 1.03 (inactive) | 1.01 (inactive) | 1.02 (inactive) | 0.996 (inactive) | 1.03 (inactive)
17 | CN(CCCN1c2ccccc2CCc2ccccc21)CC(=O)c1ccc(Cl)cc1 [Lofepramine] (20 µM) | 1.02 | 0.937 | 1.02 | 1.2 | 0.986 (inactive) | 1.04 (inactive) | 0.891 (inactive) | 1.01 (inactive) | 1.03 (inactive) | 0.989 (inactive) | 0.999 (inactive) | 0.851 (inactive)
18 | C#CCN(C)Cc1ccccc1 [Pargyline hydrochloride] (20 µM) | 0.983 | 0.989 | 1.03 | 0.999 | 0.983 (inactive) | 1.01 (inactive) | 1.01 (inactive) | 0.99 (inactive) | 1.01 (inactive) | 1 (inactive) | 1.01 (inactive) | 0.995 (inactive)
19 | Cc1ncc(C[n+]2csc(CCO)c2C)c(N)n1 [Thiamine hydrochloride] (20 µM) | 0.972 | 0.961 | 1.01 | 1.14 | 0.968 (inactive) | 1.06 (inactive) | 0.914 (inactive) | 1.01 (inactive) | 0.998 (inactive) | 1.01 (inactive) | 1.01 (inactive) | 0.868 (inactive)
20 | CCC1(c2ccccc2)C(=O)NCNC1=O [Primidone] (20 µM) | 0.938 | 0.953 | 0.991 | 1.01 | 1.09 (inactive) | 0.973 (inactive) | 1.02 (inactive) | 0.982 (inactive) | 1.03 (inactive) | 0.999 (inactive) | 0.981 (inactive) | 1.03 (inactive)
21 | CN1CCCC(CC2c3ccccc3Sc3ccccc32)C1 (stereo not given) [Metixene hydrochloride] (20 µM) | 1.02 | 0.988 | 1.02 | 1.25 | 0.998 (inactive) | 1.06 (inactive) | 0.807 (inactive) | 0.956 (inactive) | 1.02 (inactive) | 0.999 (inactive) | 1.01 (inactive) | 0.88 (inactive)
22 | O=C(Nc1ccccc1)OCC(CN1CCCCC1)OC(=O)Nc1ccccc1 (stereo not given) [Diperodon hydrochloride] (20 µM) | 1.11 | 0.998 | 0.962 | 0.942 | 1.05 (inactive) | 0.94 (inactive) | 0.952 (inactive) | 0.975 (inactive) | 1.03 (inactive) | 1.03 (inactive) | 0.976 (inactive) | 0.923 (inactive)
23 | Cc1c(N)c(=O)n(-c2ccccc2)n1C [Ampyrone] (20 µM) | 1.01 | 0.995 | 0.983 | 0.854 | 0.947 (inactive) | 1.07 (inactive) | 0.901 (inactive) | 0.975 (inactive) | 0.992 (inactive) | 1.03 (inactive) | 1.01 (inactive) | 0.926 (inactive)
24 | OC[C@H]1OC(O)[C@H](O)[C@H](O)[C@@H]1O (stereo partly drawn) [D-allose] (50 µM) | 1.08 | 0.999 | 0.98 | 1.07 | 0.99 (inactive) | 1.02 (inactive) | 0.896 (inactive) | 1 (inactive) | 1.01 (inactive) | 1.07 (inactive) | 0.993 (inactive) | 0.886 (inactive)
25 | CC(CN(C)C)CN1c2ccccc2CCc2ccccc21 (stereo not given) [Trimipramine maleate salt] (20 µM) | 0.87 | 0.987 | 0.974 | 0.826 | 0.994 (inactive) | 0.985 (inactive) | 0.998 (inactive) | 0.961 (inactive) | 1.01 (inactive) | 1.04 (inactive) | 1 (inactive) | 1.02 (inactive)
